Screens deposited in PubChem by National Center for Advancing Translational Sciences (NCATS).
HCMV antiviral: qHTS Assay for inhibitors of the human cytomegalovirus (HCMV); HFF cells, HCMV-luciferase reporter, 72 h; hits give low values; 410,000 tested, 4.5% active; activity change, negative = inhibition, % at 57.5 µM; in the data active means activity change below about -60%; inconclusive means no clear call, values can overlap the other calls; inactive means above about -39%
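Human foreskin fibroblasts infected with luciferase-reporter HCMV at MOI 1 PFU/cell, compounds at two doses. Luciferase measured 72 h post infection; normalized to buffer-only basal and Salinomycin (10uM) controls.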
FMDV antiviral: High Throughput Screening for Foot and Mouth Disease Virus Antivirals | FMDV antiviral cell-based qHTS | Potency, µM (series often up to 57.9 µM), for the others: at the top dose activity change, negative = inhibition, usual class: inhibitors | 410,000 tested, 1.2% active; calls by dose curve; tested in HEK293T cells; further: read-out not given here; potency means the concentration at half of the fitted maximal effect; nearly all actives have a fitted effect of over 45% in size
MARV entry inh: qHTS for inhibitors of binding or entry into cells for Marburg Virus | Marburg virus pseudotyped entry inhibition, cell reporter | Potency, µM (series often up to 37.8 µM), for inactives: top-dose activity change, negative = inhibition, hits mostly inhibitors | 300,000 tested, 1.8% active | AID 540276, 2011; calls by dose curve; tested in HEK293 cells; further: potency means the concentration at half of the fitted maximal effect
HCV inhibitor: qHTS Assay for Inhibitors of Hepatitis C Virus (HCV); Potency, µM (top dose mostly 41.8 µM), without a hit: at the top dose activity change, negative = inhibition, hits mostly inhibitors; 340,000 tested, 3.4% active; AID 651820, 2012; Huh7.5.1 HCVcc-Cre infection, luciferase reporter, 44 h; active means well fitted inhibition curve with a large enough effect; inconclusive means small, poorly fitted or top-dose-only effect, or another doubt; inactive means no such curve, though single readings can be large or run the other way; further: potency means the concentration at half of the fitted maximal effect
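Reporter virus HCVcc-Cre (~0.5 moi) infects cells exposed to compound; seeding density 1,000 cells/well with 4 h settling beforehand. Luminescence, 15 sec read, taken 44 h post-infection following a 15 min RT substrate incubation.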
Lassa entry inh: qHTS for Inhibitors of binding or entry into cells for Lassa Virus | AID 540256, 2011 | 300,000 tested, 1.2% active | Lassa virus pseudotype entry inhibition, cell reporter | Potency, µM (highest dose often 37.9 µM), for the others: at the highest dose activity change, negative = inhibition, most hits filed as inhibitors; calls by dose curve; tested in HEK293 cells; further: potency means the concentration at half of the fitted maximal effect; nearly all actives have a fitted effect of over 50% in size
Starred values were filed as active, the others as inactive; ? = inconclusive; / = no result given; + = active, no number; [ ] = remark or other dose. Only some compounds are listed: those with a hit (about 7.9% of all), similar ones and a draw of the others. On the % scale 0 is the no-effect control and ±100 the full control effect.

SMILES	HCMV antiviral	FMDV antiviral	MARV entry inh	HCV inhibitor	Lassa entry inh
Cc1ccc(C)c(OCC(O)CN2CCN(CCN3C(=O)c4cccc5cccc(c45)C3=O)CC2)c1 (stereo not drawn)	-84*	25µM*	?	?	?
COC(=O)C1=C(c2cccc(OCc3ccccc3)c2)C[C@@H]2CC[C@H]1N2C(=O)NCc1ccc(OC)cc1	18	-13%	/	22µM*	/
CC(=O)c1cccc(NC(=O)c2nc(-c3ccccc3)oc2C)c1	-4	-24%	-2%[46.1 µM]	16µM*	?
CCc1ccc(C(C)NC(=O)C2(C)CC2(Br)Br)cc1 (stereo not drawn)	-22	-26%	-15%	-9%	?
CC1CCCN(C(=O)N2c3ccccc3Sc3ccccc32)C1 (stereo not drawn)	-68*	-30%	?	-19%	?
COC(=O)C1CCCCN1Cc1ccc2c(c1)CN(C(=O)c1ccc(C)s1)CCO2 (stereo not drawn)	/	0%	/	/	/
COc1ccc(S(=O)(=O)N2CCCCCC2)cc1C(=O)OCc1c(C)noc1C	68	9%	-14%	-19%	?
O=C(c1cc2c(ccc3ccccc32)oc1=O)N1CCCC1	-90*	24%	14%	3%	6%
C=CCN1c2ccccc2[C@]23CCC(=O)N(CCCOC(C)C)C2=NC(C(=O)OC)=C(C(=O)OC)[C@H]13	/	/	-10%[14.2 µM]	/	/
CCOc1ccccc1CNC(=O)Cn1c(-c2ccccc2)cc(C(C)=O)c1C	10	0%	-6%[46.1 µM]	/	/
CC1CCc2ccccc2N1CC(=O)Nc1cccc(S(=O)(=O)N2CCCC2)c1 (stereo not drawn)	-31	-13%	?	32µM*	?
NNC(=O)c1cccc(COc2ccccc2Br)c1	165	-21%	?	20%	?
Cc1cccc(NC(=O)c2c(NC(=O)c3ccco3)sc3c2CCC(C(C)(C)C)C3)c1 (stereo not drawn)	-5	-14%	16%[46.1 µM]	/	3%[46.1 µM]
COc1cccc(C2=CC(=O)C[C@H](c3ccc4c(c3)OCO4)C2)c1OC	/	54%	/	10µM*	/
O=C(Nc1ccc(S(=O)(=O)N2CCOCC2)cc1)c1cc(S(=O)(=O)N2CCOCC2)ccc1Cl	-19	-27%	-1%[46.1 µM]	?	-12%[46.1 µM]
CCC(C)C(=O)Nc1ccc(S(=O)(=O)N2CCCC2)cc1 (stereo not drawn)	1	-7%	/	6%	/
COc1ccc(CN2CCN(C(=O)c3ccc(S(=O)(=O)N4CCCCCC4)cc3)CC2)cc1F	-77*	14µM*	?	?	?
Cc1ccc(N(CC(=O)NC2CCCCC2)C(=O)c2ccc(C)s2)cc1	-63*	/	?	?	13%
Cc1ccc2c(c1)c1ccc3c(c1n2C)C(=O)C=CC3=O	?	32µM*	/	11µM*	/
COc1ccc(/C=C/c2c([N+](=O)[O-])c(=O)n(C)c(=O)n2C)cc1O	-103*	?	?	-14%	-24%
Cc1ccc(CNC(=O)COc2ccc(C(=O)c3ccc(F)cc3)cc2)cc1	-75*	-22%	-21%	14%	?
Cc1ccc(S(=O)(=O)NCc2ccccc2)cc1C(=O)N1CCCCCCC1	-19	7%	?	-25%	-31%
COC(=O)C1CCN(C(=O)CN2C(=O)NC3(CCC(C)CC3)C2=O)CC1 (stereo not drawn)	11	-7%	-1%[46.1 µM]	8%	?
COc1cc2ccccc2cc1C(=O)Nc1cccnc1	64	63%	?	32µM*	-3%
O=C(Nc1cccc(F)c1)C1CCN(c2nc3ccccc3[nH]2)CC1	+	-11%	/	/	8%[46.1 µM]
SMILES	HCMV antiviral	FMDV antiviral	MARV entry inh	HCV inhibitor	Lassa entry inh
Cc1ccc(S(=O)(=O)c2nc(-c3cccs3)oc2SC(C)C)cc1	-7	-13%	-23%[46.1 µM]	/	-6%[46.1 µM]
COc1ccc2nc(/N=C\N(C)C)sc2c1	53	53%	-1%	1%	3%
CCCS(=O)(=O)NCc1c(C)ncc2c1CCN(C(=O)c1cccc(-c3ccccc3F)c1)C2	/	7%	/	/	/
COc1ccc(C(C(=O)NC(C)(C)C)n2c(-c3ccc(C(F)(F)F)cc3)nc3ccccc32)cc1 (stereo not drawn)	-37	2%	/	/	/
C=Cc1cc(OC)c2c(c1)c(=O)oc1c2cc(OC)c2c(O)ccc(C3OC(C)C(O)C(C)(O)C3O)c21 (stereo not drawn)	-98*	?	?	1µM*	0.4µM*
CC(C)(C)C(=O)Nc1c(C(=O)N2CCN(c3ccc(F)cc3)CC2)oc2ccccc12	-82*	22%	/	/	20%[46.1 µM]
Cn1nc(CC(=O)NC2CCCCC2)c2ccccc2c1=O	2	-29%	-25%	-2%	1%
COc1ccc(CN(C(=O)c2nsc(Cl)c2Cl)C(C(=O)NC2CCCCC2)c2ccc(OC)cc2)cc1 (stereo not drawn)	-36	/	15µM*	?	?
c1ccc(CNc2nnnn2-c2ccccc2)cc1	-72*	20%	17%	-1%	-13%
Cc1nccn1CCCNC(=O)CC1C(=O)NCCN1Cc1ccc(F)cc1Cl (stereo not drawn)	-11	-13%	29%	-22%	24%
O=c1cc(C2CCCCC2)[nH]c(=O)[nH]1	27	0%	10%	15%	1%
COc1ccccc1OCC(=O)Nc1cc(Cl)ccc1Oc1ccccc1	-25	-13%	1%	35%	12%
Cc1[nH]nc(-c2ccc(O)c(C)c2O)c1-c1cnn(-c2ccccc2)c1	-27	-2%	?	4µM*	-13%
CC(=O)c1cn(CCOc2cc(C)ccc2C)c2ccccc12	-32	?	1.6µM*	1.8µM*	-17%[46.1 µM]
OC(c1cccnc1)c1ccc2c(c1)CN(Cc1cccc3c1OCO3)CCO2 (stereo not drawn)	/	0%	/	/	/
N#CC(C#N)=C1C=CC=CN1/C(=C\c1ccco1)C(=O)c1ccccc1	-100*	?	25µM*	?	?
COc1ccc(OCC(=O)NC2CCCc3ccccc32)cc1 (stereo not drawn)	?	10%	3%[46.1 µM]	?	?
CC(OC(=O)Cc1ccsc1)C(=O)Nc1ccc(Cl)cn1 (stereo not drawn)	-19	-17%	-7%	22µM*	12%
COc1ccc(CC2C(=O)NC(C)C(=O)N(C)C3C(=O)N(C)C(Cc4ccc(O)c(c4)Oc4ccc(cc4)C3O)C(=O)NC(C)C(=O)NC(C)C(=O)N2C)cc1 (stereo not drawn)	-98*	?	?	?	?
COc1ccccc1NC(=O)CN1C(=O)C2(SCC(=O)N2c2ccc(F)c(F)c2)c2ccccc21 (stereo not drawn)	28	-16%	/	/	-12%[46.1 µM]
CCOC(=O)COc1c(Cl)cc(C2NC(=S)NC(c3ccccc3)=C2C(C)=O)cc1OCC (stereo not drawn)	-60*	-7%	-6%	-19%	0%
CCN1CCN(CCNC(=O)CCCn2nc(C)c3c(C)n(-c4ccc(C)cc4)nc3c2=O)CC1	-67*	-2%	?	-13%	21%[46.1 µM]
C=C(C)CSc1nnc(-c2cccc(S(=O)(=O)N(C)C)c2)n1-c1cc(OC)ccc1OC	-71*	-13%	0%	-23%	?
Cc1ccc2c(CNCCc3ccc(Cl)cc3)c(C(=O)O)n(Cc3ccc(F)cc3)c2c1	-106*	-17%	/	/	-29%[46.1 µM]
CCn1c(C(=O)N2CCC(C(=O)N3CCN(c4ccc(OC)cc4)CC3)CC2)cc2sccc21	-25	?	5%[46.1 µM]	/	/
O=C(Oc1ccc(F)cc1)c1nc(SCc2ccc(F)cc2)ncc1Cl	?	-12%	-8%[46.1 µM]	/	-7%[46.1 µM]
CC(=O)N1c2ccc(S(=O)(=O)N3CCC(C(=O)N4CCN(c5ccccc5F)CC4)CC3)cc2CC1C (stereo not drawn)	-26	?	-28%[46.1 µM]	?	?
